Active and inactive are the calls of the source. Unless noted, how the calls were made is not given here.
Tests used:
[1] = compound effects on lung adenocarcinoma cell viability – A549, calcein-AM fluorescence, 48 h, basal, profiling panel (AID 1162); conditions: higher = more signal; further: test concentration not given here
[2] = compound effects on differentiated 3T3-L1 adipocyte viability – cell-based, 3T3-L1 adipocytes, calcein-AM fluorescence, 48 h, basal, profiling panel (AID 1163); conditions: 3T3-L1 adipocytes viability, higher = more signal; further: test concentration not given here
[3] = compound effects on hepatocellular carcinoma cell viability – HepG2, calcein-AM fluorescence, 48 h, basal, profiling panel (AID 1164); conditions: higher = more signal; further: test concentration not given here
[4] = compound effects on multiple myeloma cell viability – MM1S, calcein-AM fluorescence, 48 h, basal, profiling panel (AID 1165); conditions: higher = more signal; further: test concentration not given here
[5] = calcein-AM signal in unstimulated myeloma cells – cell-based, calcein-AM fluorescence, 48 h, PK04 Diversity Set, profiling panel (AID 1166); conditions: RPMI8226 myeloma viability, higher = more signal;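 further: cells grown under basal conditions without added stimulus; test concentration not given here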
[6] = JC-1 mitochondrial signal, unstimulated HepG2 cells – cell-based, JC-1 fluorescence, 24 h, 100 nL compound, profiling panel (AID 1167); conditions: HepG2 mitochondrial potential, higher = more signal; further: test concentration not given here
[7] = JC-1 mitochondrial signal, unstimulated adipocytes – cell-based, JC-1 fluorescence, 3T3-L1 adipocytes, 24 h, 100 nL compound, profiling panel (AID 1168); conditions: JC-1 mitochondrial fluorescence, higher = more signal, called active from +8 up or from −8 down; further: test concentration not given here
[8] = JC-1 mitochondrial signal, unstimulated myeloma cells – cell-based, JC-1 fluorescence, RPMI8226, 24 h, 100 nL compound, profiling panel (AID 1169); conditions: JC-1 mitochondrial potential fluorescence, higher = more signal; further: test concentration not given here
[9] = JC-1 mitochondrial signal, unstimulated MM1S myeloma – cell-based, JC-1 fluorescence, 24 h, 100 nL compound, profiling panel (AID 1170); conditions: MM1S mitochondrial potential, higher = more signal; further: test concentration not given here
[10] = resazurin metabolic signal in A549 cells – cell-based, resazurin fluorescence, 24 h, PK04 Diversity Set, profiling panel (AID 1171); conditions: A549 viability, higher = more signal, called active from +8 up or from −8 down; further: test concentration not given here
[11] = resazurin metabolic signal in HepG2 cells – cell-based, resazurin fluorescence, 24 h, PK04 Diversity Set, profiling panel (AID 1172); conditions: HepG2 viability, higher = more signal; further: test concentration not given here
[12] = budding yeast growth changes without added modifier – OD600, strain BY4716, 24 h, basal condition, primary screen (AID 1173); conditions: S. cerevisiae BY4716 growth, OD600, 24 h; higher = more signal, called active from +8 up or from −8 down
[13] = viability profiling in MM1S myeloma cells – cell-based, resazurin fluorescence, basal, 24 h, PK04 Diversity Set, profiling panel (AID 1174); conditions: higher = more signal, called active from +8 up or from −8 down; further: test concentration not given here
[14] = target: Dihydroorotate dehydrogenase (quinone), mitochondrial (Plasmodium falciparum (isolate 3D7)) (UniProt Q08210); experiment: inhibition of P. falciparum DHODH – biochemical, C-terminal His tag, absorbance 600 nm, primary screen (AID 1175); conditions: PfDHODH enzyme, DCIP absorbance 600 nm; higher = more signal, called active from +8 up or from −8 down;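 further: recombinant parasite enzyme with a five histidine tag at its C terminus; test concentration not given here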
[15] = inhibition of PAO1 biofilm formation – strain PAO1, LB-PBS medium, absorbance 600 nm, primary screen (AID 1176); further: test concentration not given here; conditions: P. aeruginosa PAO1 growth/biofilm, A600, 12 h; higher = more signal
[16] = growth modulation of vineyard yeast isolate – strain RM11-1a, OD600, basal, 24 h, primary screen (AID 1177);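 further: cultures grown under basal conditions with no added stressor; test concentration not given here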; conditions: S. cerevisiae RM11-1a growth, OD600, 24 h; higher = more signal, called active from +8 up or from −8 down
[17] = growth of efflux-deficient E. coli DRC39 – strain DRC39, OD650, 24 h, E. coli filamentation inducers, primary screen (AID 1178);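 further: growth measured as culture turbidity by optical density at 650 nm; test concentration not given here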; conditions: E. coli DRC39 acrAB, higher = more signal, called active from +8 up or from −8 down
[18] = growth of efflux-deficient E. coli DRC39 – strain DRC39, OD650, 48 h, E. coli filamentation inducers, primary screen (AID 1179);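 further: screen aims at cell division blockers that make cells filament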; conditions: E. coli DRC39 delta-acrAB growth, higher = more signal, called active from +8 up or from −8 down
[19] = viability profiling in RPMI8226 myeloma cells – cell-based, resazurin fluorescence, basal, 24 h, PK04 Diversity Set, profiling panel (AID 1180); conditions: higher = more signal;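 further: RPMI8826 multiple myeloma cell line at 5000 cells per well; test concentration not given here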
[20] = target: E3 ubiquitin-protein ligase XIAP (Homo sapiens) (UniProt P98170); experiment: small molecules binding XIAP protein – biophysical, small-molecule microarray, fluorescence 635 nm, primary screen (AID 1181); conditions: higher = more signal;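 further: score merges 667 nm emission and signal to noise over triplicate slides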
Sequence of E3 ubiquitin-protein ligase XIAP (Homo sapiens) (P98170 whole entry, looked up): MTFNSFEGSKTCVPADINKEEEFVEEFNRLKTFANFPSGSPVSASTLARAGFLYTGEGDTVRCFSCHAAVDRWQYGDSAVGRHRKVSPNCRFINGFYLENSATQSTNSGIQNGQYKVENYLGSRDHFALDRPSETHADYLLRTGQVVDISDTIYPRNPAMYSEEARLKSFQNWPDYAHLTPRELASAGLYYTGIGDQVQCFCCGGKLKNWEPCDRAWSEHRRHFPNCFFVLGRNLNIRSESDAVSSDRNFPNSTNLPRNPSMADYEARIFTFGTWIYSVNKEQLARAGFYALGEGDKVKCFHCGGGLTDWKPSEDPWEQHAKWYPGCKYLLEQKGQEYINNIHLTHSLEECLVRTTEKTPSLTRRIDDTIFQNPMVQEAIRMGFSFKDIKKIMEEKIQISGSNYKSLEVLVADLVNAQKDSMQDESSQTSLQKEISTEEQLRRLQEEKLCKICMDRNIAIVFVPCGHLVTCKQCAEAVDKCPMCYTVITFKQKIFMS

Sequence of Dihydroorotate dehydrogenase (quinone), mitochondrial (Plasmodium falciparum (isolate 3D7)) (Q08210 whole entry, looked up): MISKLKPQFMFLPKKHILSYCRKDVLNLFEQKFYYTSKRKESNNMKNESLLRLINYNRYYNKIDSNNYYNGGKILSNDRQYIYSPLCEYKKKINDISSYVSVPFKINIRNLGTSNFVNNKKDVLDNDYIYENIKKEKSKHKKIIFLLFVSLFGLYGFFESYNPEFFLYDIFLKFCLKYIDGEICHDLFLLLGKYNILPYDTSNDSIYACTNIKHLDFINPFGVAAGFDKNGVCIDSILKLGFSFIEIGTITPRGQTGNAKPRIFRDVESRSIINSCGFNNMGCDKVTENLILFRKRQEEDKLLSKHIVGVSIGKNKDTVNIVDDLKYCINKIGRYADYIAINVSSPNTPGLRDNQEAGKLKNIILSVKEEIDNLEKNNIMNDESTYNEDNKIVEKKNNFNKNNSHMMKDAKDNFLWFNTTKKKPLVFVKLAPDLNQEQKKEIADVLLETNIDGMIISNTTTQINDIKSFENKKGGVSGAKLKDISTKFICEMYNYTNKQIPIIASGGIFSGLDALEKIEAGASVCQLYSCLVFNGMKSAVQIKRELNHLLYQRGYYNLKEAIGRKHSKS

Structure (SMILES)	z-score [1]	z-score [2]	z-score [3]	z-score [4]	z-score [5]	z-score [6]	z-score [7]	z-score [8]	z-score [9]	z-score [10]	z-score [11]	z-score [12]	z-score [13]	composite z-score [14]	z-score [15]	z-score [16]	z-score [17]	z-score [18]	z-score [19]	composite z-score [20]
CC(C)CON=C1C[C@@H](O)[C@@H](O)[C@@H]2[C@@H]3C(=O)N(C[C@@H]4CCCO4)C(=O)[C@@H]3CC[C@@H]12	0.18	-0.149	-0.622	-0.61	-0.923	-0.49	0.977 (inactive)	-0.258	-0.0595	0.266 (inactive)	-0.192	0.526 (inactive)	0.22 (inactive)	-0.223 (inactive)	0.152 (inactive)	-0.541 (inactive)	0.276 (inactive)	0.663 (inactive)	1.15	-0.266
COc1cccc([C@H]2Oc3ccc(OC)cc3C(=NOC[C@@H](O)COCc3ccco3)[C@@H]2O)c1	0.451	0.558	0.819	0.667	0.414	-0.959	0.461 (inactive)	0.431	-0.751	-1.55 (inactive)	-0.949	-1.38 (inactive)	-1.19 (inactive)	-1.58 (inactive)	-0.254 (inactive)	-2.29 (inactive)	0.0207 (inactive)	-0.947 (inactive)	-0.825	0.0785
CC(CCN1CCCCc2nc(C)c(C)cc21)=NO[C@H](C)c1cn([C@H](CO)Cc2ccccc2)nn1	0.277	0.72	-0.386	0.607	-1.4	-0.969	-2.1 (inactive)	0.686	-0.457	-0.0266 (inactive)	-0.605	-0.241 (inactive)	0.0783 (inactive)	0.301 (inactive)	-0.503 (inactive)	-0.134 (inactive)	-0.894 (inactive)	-0.488 (inactive)	0.594	0.0595
Cc1ccc(S(=O)(=O)N[C@H]2COC(=O)CC=C[C@H](C)[C@@H](NS(=O)(=O)c3ccc(C)cc3)COC(=O)CC=C[C@@H]2C)cc1	-0.315	0.352	-0.521	0.248	-0.11	0.477	-0.0603 (inactive)	0.822	0.507	0.694 (inactive)	-0.0933	1.32 (inactive)	0.418 (inactive)	-0.069 (inactive)	-0.585 (inactive)	1.34 (inactive)	0.455 (inactive)	0.614 (inactive)	0.0846	-0.146
CC(=O)OC[C@H]1O[C@@H](ON=C(C)CCN2CCCc3nc(C)c(C)cc32)[C@H](OC(C)=O)[C@@H](OC(C)=O)[C@@H]1OC(C)=O	-0.984	0.191	-0.563	-1.05	-2.45	-0.0457	0.553 (inactive)	-0.572	-0.903	0.0264 (inactive)	-0.288	0.131 (inactive)	0.188 (inactive)	-2.04 (inactive)	-0.503 (inactive)	-0.45 (inactive)	-0.925 (inactive)	-1.26 (inactive)	0.529	-0.138
C[C@@H](c1ccccc1)N1C(=O)[C@H]2[C@H]3[C@H](O)[C@H](O)CC(=NO[C@@H]4O[C@H](CO)[C@@H](O)[C@H](O)[C@H]4O)[C@H]3CC[C@H]2C1=O	-0.306	0.221	-0.492	0.254	-0.599	-0.364	-0.507 (inactive)	0.0338	-0.15	-0.154 (inactive)	-0.495	0.561 (inactive)	0.174 (inactive)	-0.28 (inactive)	0.389 (inactive)	0.0857 (inactive)	-0.837 (inactive)	0.11 (inactive)	0.577	0.057
CC(C)CON=C1C[C@@H](O)[C@@H](O)[C@@H]2[C@@H]3C(=O)N(C4CCCCC4)C(=O)[C@@H]3CC[C@H]12	0.325	0.274	0.232	0.768	-0.909	-0.357	0.0297 (inactive)	0.0139	-0.0788	-0.318 (inactive)	-0.451	-0.197 (inactive)	-0.143 (inactive)	0.603 (inactive)	-0.118 (inactive)	-0.207 (inactive)	-0.651 (inactive)	0.272 (inactive)	-0.365	0.224
O=C1C2=CC[C@H]3C(=O)N(c4cccc(Oc5ccccc5)c4)C(=O)[C@H]3[C@H]2[C@H](O)[C@@H]2O[C@H]12	-1.07	-0.0208	-3.98	-3.09	-3.84	-0.778	-0.298 (inactive)	-1.05	-3.02	-1.35 (inactive)	-1.02	-1.72 (inactive)	-6.54 (inactive)	-1.2 (inactive)	-0.261 (inactive)	-0.0295 (inactive)	-0.392 (inactive)	-0.281 (inactive)	-3.76	0.0506
